Assay results published in PubChem BioAssay (EPA / NIEHS).
Activity calls are given as the source filed them. Rule for the calls: active = hit-call score of the fitted dose curve at least 0.9, where 1 is the maximum; inactive = score below 0.9.

Legend:
[1] = ATG_CRE_CIS: Attagene CIS-FACTORIAL HepG2 Assay for human cAMP Responsive Element (CRE) binding protein 3 (AID 2282926); conditions: HepG2 CRE cis-reporter, Attagene multiplexed mRNA; actives raise or lower the signal
In short: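 HepG2 cells transiently transfected with cis-element-driven multiple reporter transcription units; CRE reporter mRNA measured 24 h after dosing by RT-PCR, 6-FAM labelling, HpaI digestion and capillary electrophoresis. Bidirectional fit versus DMSO baseline.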

[2] = target: CCAAT/enhancer-binding protein beta (Homo sapiens) (UniProt P17676); experiment: ATG_C_EBP_CIS: Attagene CIS-FACTORIAL HepG2 Assay for human CCAAT/Enhancer Binding Protein (C/EBP) beta (AID 2282927); conditions: HepG2 Attagene cis-factorial transcription factor reporter; actives raise or lower the signal
Chain of CCAAT/enhancer-binding protein beta (Homo sapiens) (P17676 whole entry, looked up): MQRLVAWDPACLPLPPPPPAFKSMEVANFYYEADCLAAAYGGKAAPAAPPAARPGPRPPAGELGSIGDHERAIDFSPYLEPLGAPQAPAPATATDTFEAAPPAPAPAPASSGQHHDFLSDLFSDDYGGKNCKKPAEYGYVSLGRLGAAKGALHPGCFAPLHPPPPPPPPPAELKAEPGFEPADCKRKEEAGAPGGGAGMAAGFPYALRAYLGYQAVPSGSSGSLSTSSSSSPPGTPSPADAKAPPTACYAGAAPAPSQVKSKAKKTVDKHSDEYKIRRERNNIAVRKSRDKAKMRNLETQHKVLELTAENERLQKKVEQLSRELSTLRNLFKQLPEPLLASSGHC
In short: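 Changes in reporter mRNA, rather than exogenous chimeric receptor activity, reflect native C/EBP signalling in transfected HepG2 cells dosed for 24 h; transcripts are detected by RT-PCR and capillary electrophoresis.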

[3] = ATG_CMV_CIS: Attagene CIS-FACTORIAL HepG2 Assay for human CMV (Internal Marker) (AID 2282928); conditions: HepG2 CMV promoter reporter, transcription factor profiling; actives raise or lower the signal;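 note: endpoint acts as a background internal control marker rather than a target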
In short: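 Endogenous transcription factor activity read in HepG2 via transfected cis-promoter reporter units. After 24 h dosing, reporter mRNA measured by RT-PCR/capillary electrophoresis; gain or loss of signal fit relative to DMSO.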

[4] = ATG_DR4_LXR_CIS: Attagene CIS-FACTORIAL HepG2 Assay for human Liver X Receptor (LXR), DR4 submotif (AID 2282929); conditions: HepG2 Attagene DR4 cis-reporter, mRNA transcription; actives raise or lower the signal
In short: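 Fluorescence intensity of labelled reporter cDNA fragments, separated by capillary electrophoresis, gives the signal. HepG2 cells bearing cis-regulated reporter constructs were treated 24 h; activity fitted bidirectionally relative to DMSO negative control.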

[5] = target: Aryl hydrocarbon receptor (Homo sapiens) (UniProt P35869); experiment: ATG_Ahr_CIS: Attagene CIS-FACTORIAL HepG2 Assay for human Aryl Hydrocarbon Receptor (Ahr) (AID 2282930); conditions: HepG2 AhR cis-factorial reporter transcription; actives raise or lower the signal
Chain of Aryl hydrocarbon receptor (Homo sapiens) (P35869 whole entry, looked up): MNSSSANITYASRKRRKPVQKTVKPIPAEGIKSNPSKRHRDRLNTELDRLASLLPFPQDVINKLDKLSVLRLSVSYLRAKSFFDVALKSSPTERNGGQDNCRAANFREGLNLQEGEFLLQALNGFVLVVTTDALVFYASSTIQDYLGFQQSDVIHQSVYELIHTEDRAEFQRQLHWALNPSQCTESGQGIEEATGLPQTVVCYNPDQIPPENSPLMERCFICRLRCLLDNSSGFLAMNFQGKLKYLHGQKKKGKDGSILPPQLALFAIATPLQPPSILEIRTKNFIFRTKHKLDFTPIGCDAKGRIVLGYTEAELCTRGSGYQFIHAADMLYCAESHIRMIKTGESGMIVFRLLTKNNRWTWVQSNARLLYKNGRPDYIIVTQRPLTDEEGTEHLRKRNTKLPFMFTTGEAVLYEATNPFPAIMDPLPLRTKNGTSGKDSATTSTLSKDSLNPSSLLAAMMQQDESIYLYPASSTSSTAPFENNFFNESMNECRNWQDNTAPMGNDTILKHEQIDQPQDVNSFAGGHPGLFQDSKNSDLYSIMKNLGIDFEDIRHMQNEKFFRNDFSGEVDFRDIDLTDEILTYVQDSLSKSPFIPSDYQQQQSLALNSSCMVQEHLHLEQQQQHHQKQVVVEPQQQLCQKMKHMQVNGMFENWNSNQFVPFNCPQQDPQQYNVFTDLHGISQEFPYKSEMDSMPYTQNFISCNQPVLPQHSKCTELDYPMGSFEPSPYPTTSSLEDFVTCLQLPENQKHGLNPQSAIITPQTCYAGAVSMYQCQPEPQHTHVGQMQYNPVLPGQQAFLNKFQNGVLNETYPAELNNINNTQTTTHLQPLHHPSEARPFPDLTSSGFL
In short: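 HepG2, transient MRTU (cis) transfection, 24 h exposure. RNA → cDNA → PCR → 6-FAM primer extension → HpaI 2 h 37 C → CE. Fit: bidirectional, DMSO baseline.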

[6] = ATG_AP_1_CIS: Attagene CIS-FACTORIAL HepG2 Assay for human Activator Protein 1 (AP-1) (AID 2282931); conditions: HepG2 Attagene cis-factorial AP-1 reporter mRNA; actives raise or lower the signal
In short: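 Multiplexed HepG2 reporter assay, 24 h dosing. mRNA induction detected by RT-PCR plus capillary electrophoresis. Activity fitted in both directions against DMSO.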

[7] = ATG_AP_2_CIS: Attagene CIS-FACTORIAL HepG2 Assay for human Activator Protein 2 (AP-2) (AID 2282932); conditions: HepG2 AP-2 cis-reporter, Attagene transcription factor profiling; actives raise or lower the signal
In short: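 Step one: transient transfection of HepG2 with reporter transcription units. Step two: 24 h chemical exposure. Step three: RNA extraction, RT-PCR, labelled fragment analysis by capillary electrophoresis; DMSO serves as baseline.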

[8] = ATG_BRE_CIS: Attagene CIS-FACTORIAL HepG2 Assay for human Bone Morphogenetic Protein (BMP) Response Element (BRE) (AID 2282933); conditions: HepG2 BMP response element reporter, Attagene transcription factor profiling; actives raise or lower the signal
In short: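 Gain- or loss-of-signal was derived by bidirectional fitting against DMSO controls. The signal came from reporter mRNA, measured by RT-PCR and capillary electrophoresis, in HepG2 cells transiently carrying multiple reporter units and dosed for 24 h.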

[9] = target: Transcription factor E2F1 (Homo sapiens) (UniProt Q01094); experiment: ATG_E2F_CIS: Attagene CIS-FACTORIAL HepG2 Assay for human E2F Transcription Factor 1 (AID 2282935); conditions: HepG2 Attagene cis-reporter, E2F reporter RNA transcripts; actives raise or lower the signal
Chain of Transcription factor E2F1 (Homo sapiens) (Q01094 whole entry, looked up): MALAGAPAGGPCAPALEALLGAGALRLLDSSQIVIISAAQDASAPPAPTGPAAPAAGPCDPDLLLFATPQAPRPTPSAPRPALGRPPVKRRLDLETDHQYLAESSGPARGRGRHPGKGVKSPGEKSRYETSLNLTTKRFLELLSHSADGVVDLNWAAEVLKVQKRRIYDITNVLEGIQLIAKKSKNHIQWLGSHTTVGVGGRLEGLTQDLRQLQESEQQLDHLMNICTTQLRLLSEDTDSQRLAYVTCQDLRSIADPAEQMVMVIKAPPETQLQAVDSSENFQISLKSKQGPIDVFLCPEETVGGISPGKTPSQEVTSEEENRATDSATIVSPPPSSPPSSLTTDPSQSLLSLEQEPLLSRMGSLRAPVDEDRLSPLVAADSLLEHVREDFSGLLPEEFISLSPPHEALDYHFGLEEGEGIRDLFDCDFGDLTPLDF
In short: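 Total RNA from 24 h-treated, reporter-transfected HepG2 cells undergoes DNase I treatment, oligo(dT) reverse transcription, PCR and 6-FAM primer extension before capillary electrophoresis.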

[10] = ATG_E_Box_CIS: Attagene CIS-FACTORIAL HepG2 Assay for human Enhancer Box (E-box) (AID 2282936); conditions: HepG2 E-box cis-reporter transcription, actives raise or lower the signal
In short: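 DMSO served as negative control and baseline for bidirectional fitting. Human hepatoma HepG2 cells, transiently transfected with cis-reporter constructs, were dosed 24 h; reporter mRNA read by RT-PCR and capillary electrophoresis.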

[11] = ATG_M_61_CIS: Attagene CIS-FACTORIAL HepG2 Assay for M61 Transcription Factor (Internal Marker) (AID 2282937); conditions: HepG2 Attagene CIS-FACTORIAL M61 internal marker reporter; actives raise or lower the signal
In short: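 Endogenous transcription factor activity in HepG2 is read through transiently transfected cis-element reporter units. After 24 h dosing, RNA undergoes reverse transcription, PCR and primer extension with 6-FAM before capillary electrophoresis; DMSO-referenced bidirectional fit.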

[12] = ATG_EGR_CIS: Attagene CIS-FACTORIAL HepG2 Assay for human Early Growth Response 1 (EGR1) (AID 2282938); conditions: HepG2 Attagene CIS-FACTORIAL EGR reporter mRNA; actives raise or lower the signal
In short: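 Activity is taken as induction or loss of reporter mRNA versus DMSO, fitted bidirectionally. Transcripts from cis-regulated reporter units in transiently transfected HepG2 were measured after 24 h by RT-PCR with capillary electrophoresis.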

[13] = ATG_M_19_CIS: Attagene CIS-FACTORIAL HepG2 Assay for M19 Transcription Factor (Internal Marker) (AID 2282939); conditions: HepG2 Attagene CIS-FACTORIAL M19 internal marker reporter; actives raise or lower the signal
In short: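 Following a 24 h exposure, RNA from transfected HepG2 cells was reverse-transcribed, PCR-amplified with reporter-specific primers, end-labelled with 6-FAM and HpaI-digested before capillary separation. Values represent gain or loss versus DMSO.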

[14] = ATG_Ets_CIS: Attagene CIS-FACTORIAL HepG2 Assay for human Erythroblast Transformation Specific (ETS) (AID 2282941); conditions: HepG2 ETS cis-reporter transcription, actives raise or lower the signal
In short: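 Steps: transfect HepG2 with multiple reporter units; treat compound 24 h; isolate RNA, DNase-treat, reverse-transcribe; PCR-amplify, label with 6-FAM, digest with HpaI; separate by capillary electrophoresis. Activity fitted both directions versus DMSO.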

[15] = target: Hepatocyte nuclear factor 3-beta (Homo sapiens) (UniProt Q9Y261); experiment: ATG_FoxA2_CIS: Attagene CIS-FACTORIAL HepG2 Assay for human Forkhead box A2 (FOXA2) (AID 2282942); conditions: HepG2 cis-reporter transcription factor activity, 24 h; actives raise or lower the signal
Chain of Hepatocyte nuclear factor 3-beta (Homo sapiens) (Q9Y261 whole entry, looked up): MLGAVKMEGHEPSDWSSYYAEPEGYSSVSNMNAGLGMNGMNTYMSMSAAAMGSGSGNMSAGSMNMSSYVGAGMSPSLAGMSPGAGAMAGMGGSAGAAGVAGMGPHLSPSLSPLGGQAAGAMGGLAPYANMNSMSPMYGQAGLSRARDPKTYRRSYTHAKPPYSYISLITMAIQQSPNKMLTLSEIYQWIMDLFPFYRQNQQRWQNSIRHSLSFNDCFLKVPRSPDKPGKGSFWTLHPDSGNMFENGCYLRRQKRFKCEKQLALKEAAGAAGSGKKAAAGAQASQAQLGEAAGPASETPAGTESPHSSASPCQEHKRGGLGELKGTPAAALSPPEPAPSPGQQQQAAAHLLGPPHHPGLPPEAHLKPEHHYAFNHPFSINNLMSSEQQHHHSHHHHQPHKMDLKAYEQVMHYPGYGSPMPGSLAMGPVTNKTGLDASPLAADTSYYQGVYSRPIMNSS
In short: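 Reporter transcript induction is measured by fluorescence after capillary electrophoresis of RT-PCR products from HepG2 cells exposed 24 h. Cis-regulated reporter units report endogenous factor activity; curves fitted both directions against DMSO.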

[16] = ATG_FoxO_CIS: Attagene CIS-FACTORIAL HepG2 Assay for human Forkhead box O (FoxO) (AID 2282943); conditions: HepG2 Attagene cis-reporter, FoxO element, mRNA; actives raise or lower the signal
In short: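 Human hepatoma HepG2 cells carry transiently introduced reporter transcription units controlled by cis promoter elements. Chemical treatment lasted 24 h, and mRNA signal was compared with DMSO.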

[17] = ATG_GATA_CIS: Attagene CIS-FACTORIAL HepG2 Assay for human GATA Binding Protein (AID 2282944); conditions: HepG2 GATA cis-element reporter, Attagene multiplex mRNA; actives raise or lower the signal
In short: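 DMSO serves as negative control and baseline for bidirectional fitting of reporter mRNA changes. HepG2 cells bearing transiently transfected cis-promoter reporters were exposed 24 h; transcripts detected via RT-PCR and capillary electrophoresis.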

[18] = ATG_GLI_CIS: Attagene CIS-FACTORIAL HepG2 Assay for human Zinc Finger Protein GLI1 (AID 2282945); conditions: HepG2, Attagene cis-factorial reporter mRNA, GLI element; actives raise or lower the signal
In short: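 Bidirectional curve fits relative to DMSO, using reporter mRNA levels from RT-PCR plus capillary electrophoresis. Cells were HepG2 transiently carrying cis-regulated reporter constructs, harvested 24 h after dosing.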

[19] = target: Retinoic acid receptor alpha (Homo sapiens) (UniProt P10276); experiment: ATG_DR5_RAR_CIS: Attagene CIS-FACTORIAL HepG2 Assay for human Retinoic Acid Receptor Alpha (RARE), DR5 submotif (AID 2282934); conditions: HepG2 Attagene cis-factorial RARE DR5 reporter, mRNA; actives raise or lower the signal;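 for AC50: reporter responds to endogenous RAR alpha beta and gamma in HepG2 not RARA alone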
Chain of Retinoic acid receptor alpha (Homo sapiens) (P10276 whole entry, looked up): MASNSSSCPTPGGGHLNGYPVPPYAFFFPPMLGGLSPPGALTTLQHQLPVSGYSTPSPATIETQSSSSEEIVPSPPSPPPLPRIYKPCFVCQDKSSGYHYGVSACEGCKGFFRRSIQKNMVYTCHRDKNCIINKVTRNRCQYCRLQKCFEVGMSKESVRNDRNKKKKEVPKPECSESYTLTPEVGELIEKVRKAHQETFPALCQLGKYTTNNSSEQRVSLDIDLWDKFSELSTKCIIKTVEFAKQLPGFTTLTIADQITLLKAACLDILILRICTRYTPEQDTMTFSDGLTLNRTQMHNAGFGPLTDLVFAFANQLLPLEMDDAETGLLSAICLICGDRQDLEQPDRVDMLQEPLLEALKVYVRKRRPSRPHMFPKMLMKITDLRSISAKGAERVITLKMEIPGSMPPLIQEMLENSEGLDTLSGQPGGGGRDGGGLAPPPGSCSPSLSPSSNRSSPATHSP
In short: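 HepG2, transient cis-reporter transfection, 24 h exposure. mRNA readout: RT-PCR, FAM label, HpaI cut, capillary electrophoresis. DMSO baseline, gain/loss fitting.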

[20] = ATG_ERE_CIS: Attagene CIS-FACTORIAL HepG2 Assay for Estrogen Response Element (ERE) (AID 2282940); conditions: HepG2 ERE cis-reporter, Attagene RNA transcript; actives raise or lower the signal
In short: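 HepG2, transient cis-reporter units, 24 h exposure. RNA isolated, oligo(dT) RT, reporter-specific PCR, FAM extension, HpaI cut, CE detection. Gain/loss-of-signal vs DMSO.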

Measured: AC50

C=CC(=C)CCCC(C)(C)OC(C)=O
inactive: [1] | [2] | [3] | [4] | [5] | [6] | [7] | [8] | [9] | [10] | [11] | [12] | [13] | [14] | [15] | [16] | [17] | [18]

CCCCCCC(=O)c1ccccc1
inactive: [1] | [2] | [3] | [4] | [5] | [7] | [9] | [10] | [11] | [12] | [13] | [14] | [15] | [16] | [17] | [18]
active: [6] 154 µM | [19] 101 µM

C=C(C)C1CC=C(C)C(=O)C1 (centres undefined)
inactive: [1] | [2] | [3] | [4] | [5] | [6] | [7] | [8] | [9] | [10] | [11] | [12] | [14] | [15] | [16] | [17] | [18]

C#CC(C)(O)CC(C)C (centres undefined)
inactive: [1] | [2] | [3] | [4] | [5] | [6] | [7] | [8] | [9] | [10] | [11] | [12] | [13] | [14] | [15] | [16] | [17] | [18]

C=C(C)[C@@H]1CC=C(C)C(=O)C1
inactive: [1] | [2] | [3] | [4] | [5] | [6] | [7] | [8] | [9] | [10] | [11] | [12] | [13] | [14] | [15] | [16] | [17] | [18]

NC(=S)NNC(N)=S
inactive: [1] | [2] | [3] | [4] | [5] | [6] | [7] | [8] | [9] | [10] | [11] | [12] | [13] | [15] | [16] | [17] | [18]

IC(I)I
active: [5] 12.8 µM
inactive: [1] | [2] | [3] | [4] | [6] | [7] | [8] | [9] | [10] | [11] | [12] | [13] | [15] | [16] | [17] | [18]

COc1ccc(COC(C)=O)cc1
inactive: [1] | [2] | [3] | [4] | [5] | [6] | [7] | [8] | [10] | [11] | [12] | [13] | [14] | [15] | [16] | [17] | [18]

CS(C)=O
inactive: [1] | [2] | [3] | [4] | [5] | [6] | [7] | [19] | [9] | [10] | [11] | [12] | [13] | [15] | [16] | [17] | [18]

C=CC(C)(O)CCC=C(C)C (centres undefined)
inactive: [1] | [2] | [3] | [4] | [5] | [6] | [7] | [19] | [9] | [10] | [11] | [12] | [13] | [14] | [15] | [16] | [17] | [18]

CCCCCCCCCC(=O)OC
inactive: [1] | [2] | [3] | [4] | [6] | [7] | [8] | [9] | [10] | [11] | [12] | [13] | [14] | [15] | [16] | [17] | [18]
active: [5] 74.7 µM

O=C(O)c1cccnc1C(=O)O
inactive: [1] | [2] | [3] | [4] | [5] | [6] | [8] | [19] | [9] | [10] | [11] | [12] | [13] | [20] | [14] | [15] | [16] | [17] | [18]

c1ccc2[nH]cnc2c1
inactive: [1] | [2] | [3] | [4] | [5] | [6] | [7] | [19] | [9] | [10] | [11] | [12] | [13] | [14] | [15] | [16] | [17] | [18]

Nc1ccccc1[N+](=O)[O-]
inactive: [1] | [2] | [3] | [4] | [5] | [6] | [7] | [19] | [9] | [10] | [11] | [12] | [13] | [14] | [15] | [16] | [17] | [18]

CC(=O)NCCO
inactive: [1] | [2] | [3] | [4] | [5] | [6] | [7] | [8] | [10] | [11] | [12] | [13] | [14] | [15] | [16] | [18]
